The source of these data is PubChem BioAssay (Tox21).

Values without a mark were called inactive. Records with an inconclusive call do not appear. Calls of active or inactive are those of the source. Unless noted, calls come from the whole dose curve.

The target in assay [1] is Thyrotropin receptor (Homo sapiens) (UniProt P16473). Nature of the assay: qHTS assay to identify small molecule agonists of the thyroid stimulating hormone receptor (TSHR) signaling pathway (AID 1224843). Note: nearly all actives have a fitted effect of over 45% in size. Put shortly:
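HEK293/TSHR, 800 cells/well; cpd 30 min RT; add cAMP-d2 + anti-cAMP-cryptate, 1 h RT; fluorescence read on plate reader. 15-pt titration, n=3.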

A short description of assay [2]: qHTS assay to identify small molecule agonists of the hypoxia (HIF-1) signaling pathway - cell viability counter screen (AID 1224844). Note: nearly all actives have a fitted effect of over 50% in size. In a few lines:
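Viability counter screen: HRE-bla ME-180 cells plated 5 hrs before compound addition, treated 17 hrs at 37C and 5% CO2, then CellTiter-Glo added after the FRET reporter read; luminescence after 30 min.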

A short description of assay [3]: qHTS assay to identify small molecule agonists of H2AX (AID 1224845; active = well fitted activation curve with a large enough effect in the signal ratio in the repeat runs, not every such curve was filed as active; the % refers to the signal ratio). Put shortly: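 Wild-type CHO-K1 cells, plated overnight, exposed 3hr at 37C to 15 concentrations (0.76% DMSO final). Lysed, then HTRF anti-pH2AX (S139) cryptate and anti-H2AX-d2 antibodies, 24 hr room temperature; 665/620 nm emission read.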
Assay [4] is described as follows: qHTS assay to identify small molecule agonists of the hypoxia (HIF-1) signaling pathway (AID 1224846; active = well fitted activation curve with a large enough effect in the signal ratio in the repeat runs, not every such curve was filed as active; the % refers to the signal ratio). Put shortly:
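Agonist mode reporter screen. ME-180 cells stably expressing bla under HRE control received test compounds in DMSO for 17 hrs (37C, 5% CO2), and beta-lactamase activity was then detected with the CCF4-AM FRET substrate.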

The nature of assay [5]: qHTS assay to identify small molecule agonists of H2AX - cell viability counter screen (AID 1224847). Note: top concentration of the series differs between compounds; nearly all actives have a fitted effect of over 30% in size. In a few lines:
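Read-out: CellTiter-Glo luminescence, 30 min RT. Cells: wild-type CHO-K1, 1000/well, 10% FBS, plated overnight at 37C. Treatment: 15 concentrations, 3 hr, 37C, 0.76% DMSO.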

Assay [6] can be described thus: qHTS RealTime-Glo MT Cell Viability Assay in HepG2 cells - 24 hour (AID 1224867; active = well fitted curve in the direction sought with a large enough effect in the repeat runs; an effect the other way counts as inactive or inconclusive; note: nearly all actives have a fitted effect of over 50% in size). In a few lines: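 HepG2 cells (600/well) were dispensed with RealTime-Glo reagents, incubated 5 h at 37 °C, then treated with compounds in DMSO for up to 40 h. Nonlytic NanoLuc luminescence reflecting viable cells was read at each stated time point.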
Assay [7] in a line: qHTS RealTime-Glo MT Cell Viability Assay in HEK293 cells - 32 hour (AID 1224868; active = well fitted curve in the direction sought with a large enough effect in the repeat runs; an effect the other way counts as inactive or inconclusive; note: nearly all actives have a fitted effect of over 50% in size; note: potency is the fitted concentration of half-maximal effect; for activity change, negative = cytotoxic: top concentration of the series differs between compounds). In a few lines:
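HEK293 cells seeded with NanoLuc/prosubstrate reagent, rested 5 h at 37 C, then dosed and kept at 37 C up to 40 h. Nonlytic real-time luminescence from viable cells read at 0, 8, 16, 24, 32 and 40 h.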

Assay [8] is described as follows: A CellTox Green Cytotoxicity Assay to monitor cytotoxicity in HEK293 cells - 0 hour (AID 1224869; active = well fitted curve in the direction sought with a large enough effect in the repeat runs; an effect the other way counts as inactive or inconclusive; note: nearly all actives have a fitted effect of over 50% in size). In a few lines:
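Dead-cell fluorescence measured kinetically: asymmetric cyanine dye, HEK293, 600 cells/well, 5 h settle, 23 nL cpd/DMSO, 37 C, reads 0–40 h every 8 h.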

Assay [9] in a line: qHTS assay to identify small molecule agonists of the estrogen related receptor (ERR) signaling pathway from Tox21 library (AID 1224849). Note: nearly all actives have a fitted effect of over 15% in size. The following applies: ERR reporter cell line, ONE-Glo luciferase, 18 h; at 92.4 µM (top of the series) unless noted. In a few lines: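 Quantitative HTS in agonist format: NTP ERR cell line, compounds transferred in DMSO after 6 h plating, 18 h incubation at 37 C, ONE-Glo luminescence endpoint.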
% is set by controls: 0 for no effect and ±100 for the full control effect.

Sequence of Thyrotropin receptor (Homo sapiens) (P16473 whole entry, looked up): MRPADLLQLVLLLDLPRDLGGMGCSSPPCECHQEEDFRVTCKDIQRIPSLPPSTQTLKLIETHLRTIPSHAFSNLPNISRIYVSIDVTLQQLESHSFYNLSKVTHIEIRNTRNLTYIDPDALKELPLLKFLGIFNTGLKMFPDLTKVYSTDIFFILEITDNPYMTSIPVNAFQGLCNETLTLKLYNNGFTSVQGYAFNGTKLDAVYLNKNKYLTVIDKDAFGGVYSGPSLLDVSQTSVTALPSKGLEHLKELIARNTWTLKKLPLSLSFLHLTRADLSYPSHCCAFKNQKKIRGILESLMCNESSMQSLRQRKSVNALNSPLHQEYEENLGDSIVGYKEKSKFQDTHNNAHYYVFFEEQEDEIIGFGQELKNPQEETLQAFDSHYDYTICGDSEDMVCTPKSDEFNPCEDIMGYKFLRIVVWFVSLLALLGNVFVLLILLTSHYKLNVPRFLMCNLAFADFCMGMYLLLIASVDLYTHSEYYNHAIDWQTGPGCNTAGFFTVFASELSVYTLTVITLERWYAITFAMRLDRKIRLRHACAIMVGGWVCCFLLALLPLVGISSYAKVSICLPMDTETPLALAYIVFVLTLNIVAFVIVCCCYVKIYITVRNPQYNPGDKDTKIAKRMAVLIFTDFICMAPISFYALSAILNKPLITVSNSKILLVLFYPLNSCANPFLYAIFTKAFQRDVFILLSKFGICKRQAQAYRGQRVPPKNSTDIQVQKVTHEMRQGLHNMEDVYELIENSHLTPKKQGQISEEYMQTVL

As to `CC(CN)CC(C)(C)CCN` (configuration not stated), the Potency result in assay [1], in assay [5] and in [7] was “inactive” each time. The result in [2], in assay [3], in assay [4], in assay [6] and in assay [8] was inactive.

With `N[C@@H](CCC(=O)N[C@@H](CS)C(=O)NCC(=O)O)C(=O)O`, the activation in assay [1] was 2.71% [at 19 µM]; in assay [4], -0.104% [at 15.8 µM]. In addition, the figures for the activity change, negative = cytotoxicity in assay [2], in assay [5] and in assay [6] were 2.76% [at 15.8 µM], 0.69% [at 31.6 µM] and 0.707% [at 15.8 µM], respectively. Besides, the activation (H2AX phosphorylation) in assay [3] was -1.53% [at 31.6 µM]. Besides, the activity change, negative = cytotoxic in assay [7] was 7.09% [at 15.8 µM]. The cytotoxicity in assay [8] was 0.542% [at 15.8 µM].

For the compound `O=C(OCC(O)CO)c1ccccc1Nc1ccnc2c(C(F)(F)F)cccc12` (configuration not stated), the Potency result in assay [1] and in assay [5] was “inactive” each time. In addition, the outcome in assay [2], in assay [3], in assay [4], in [6] and in assay [8] was inactive. For the same compound, the Potency in [7] was 4.25 µM (active).

With `Cc1ccc2c(c1)OCC(=O)CO2`, the Potency entry in assay [1], in assay [5] and in [7] was “inactive” in each case. In addition, the outcome in assay [2], in [3], in assay [4], in [6] and in assay [8] was inactive.

As to `Cc1cccc(OCC(O)CNC(C)(C)C)c1C` (configuration not stated), the Potency result in assay [1], in assay [5] and in [7] was “inactive” each time. Besides, the result in assay [2], in assay [3], in assay [4], in assay [6] and in assay [8] was inactive.

In the case of `CCCCCCCCOS(=O)(=O)O`, the Potency entry in [1], in assay [5] and in assay [7] was “inactive” in each case. The compound was classed as inactive in assay [2], in [3], in assay [4], in [6] and in assay [8]. The activity change, positive = activation in [9] is 6.25%.

Regarding `O=S(O)(O)=S`, the activation in assay [1] was 8.08% [at 8.39 µM]; in [4], -1% [at 7.01 µM]. For the same compound, the activity change, negative = cytotoxicity in [2] is -1.07% [at 6.97 µM]; in assay [5], 0.0189% [at 14 µM]; in assay [6] it was 4.23% [at 6.97 µM]. Further, the activation (H2AX phosphorylation) in assay [3] is 2.44% [at 14 µM]. For the same compound, the activity change, positive = activation in assay [9] is 4.43% [at 8.39 µM]. The activity change, negative = cytotoxic in [7] is 0.732% [at 6.97 µM]. In addition, in assay [8], the cytotoxicity is 0.0066% [at 6.97 µM].

Turning to `C[Si](C)=O`, the activation in assay [1] was 1.85% [at 8.39 µM]; in assay [4], -1.19% [at 7.01 µM]. Moreover, the activity change, negative = cytotoxicity in [2] is 3.37% [at 6.97 µM]; in assay [5], -6.59% [at 14 µM]; in [6], 0.943% [at 6.97 µM]. Besides, the activation (H2AX phosphorylation) in assay [3] is -1.6% [at 14 µM]. The activity change, positive = activation in [9] is 0.654% [at 8.39 µM]. The activity change, negative = cytotoxic in [7] is 1.65% [at 6.97 µM]. For the same compound, in assay [8], the cytotoxicity is 2.11% [at 6.97 µM].

Take `CCOC(=O)/C=C/c1ccccc1`: the Potency entry in assay [1], in assay [5] and in assay [7] was “inactive” throughout. For the same compound, the call in [2], in assay [3], in [4], in assay [6] and in [8] was inactive.

In the case of `O=C(O)c1ccc(Cl)cc1Cl`, the Potency entry in [1], in [5] and in assay [7] was “inactive” each time. Also, the result in assay [2], in assay [3], in assay [4], in assay [6] and in assay [8] was inactive.

For the compound `CC(S)C(=O)NCC(=O)O` (configuration not stated), the Potency result in assay [1], in assay [5] and in assay [7] was “inactive” throughout. Further, the call in [2], in [3], in assay [4] and in assay [6] was inactive.

Regarding `COP(=O)(OC)OC(c1ccc(Cl)cc1)P(=O)(OC)OC` (configuration not stated), the Potency result in [1] and in assay [5] was “inactive” each time. For the same compound, the call in assay [2], in assay [3], in [4] and in [8] was inactive. The activity change, positive = activation in [9] was 1.9% [at 42.5 µM].

`O=S(=O)(O)c1ccc2cc(O)c(S(=O)(=O)O)cc2c1`: the Potency result in assay [1], in assay [5] and in [7] was “inactive” each time. Moreover, the outcome in [2], in assay [3], in assay [4], in assay [6] and in assay [8] was inactive.

On to `Nc1ccc([N+](=O)[O-])c(N)c1`, for which the Potency entry in [1], in [5] and in [7] was “inactive” throughout. The compound was called inactive in assay [2], in [3], in [4], in assay [6] and in assay [8]. Also, in [9], the activity change, positive = activation was 5.15%.

`CCOc1cc(NC(C)=O)ccc1C(=O)OC`: the Potency result in [1] and in [5] was “inactive” each time. Also, the result in assay [2], in assay [3], in [4], in assay [6] and in assay [8] was inactive. For the same compound, the activity change, positive = activation in [9] was -6.13% [at 42.5 µM].

`O=C(O)Cc1cn(-c2ccccc2)nc1-c1ccc(Cl)cc1`: the Potency entry in assay [1], in assay [5] and in assay [7] was “inactive” each time. Moreover, the compound was classed as inactive in [2], in assay [3], in assay [4], in [6] and in assay [8].

Turning to `C=C(C)C1CCC(C)(O)CC1` (configuration not stated), the Potency result in assay [1], in assay [5] and in assay [7] was “inactive” each time. For the same compound, the compound was classed as inactive in assay [2], in assay [3], in assay [4], in [6] and in assay [8].

In the case of `O=C1c2cccc3c2[C@H](CCC3)CN1[C@@H]1CN2CCC1CC2`, the Potency result in assay [1] and in assay [5] was “inactive” in each case. Besides, the outcome in [2], in assay [3], in assay [4], in assay [6] and in [8] was inactive. Further, in assay [9], the activity change, positive = activation was 20.8% [at 42.5 µM] (active).

Consider `C[C@H](N)[C@H](O)c1cccc(O)c1`, for which the Potency entry in [1], in assay [5] and in assay [7] was “inactive” throughout. The compound was called inactive in assay [2], in [3], in assay [4], in [6] and in assay [8].

As for `COc1ccc(OC)c(Cl)c1`, the Potency result in [1], in assay [5] and in [7] was “inactive” each time. In addition, the compound was called inactive in assay [2], in assay [3], in assay [4], in [6] and in [8]. In addition, in assay [9], the activity change, positive = activation was -2.23%.

In the case of `O=C(Nc1ccc(Cl)c(Cl)c1)C1CC1`, the Potency entry in assay [1] and in assay [5] was “inactive” each time. Besides, the call in assay [2], in assay [3], in assay [4], in assay [6] and in assay [8] was inactive. In addition, the activity change, positive = activation in [9] is -22.3% [at 42.5 µM].

On to `CC(C)CC(C)CC(C)CC(C)COC(=O)c1ccccc1C(=O)OCC(C)CC(C)CC(C)CC(C)C` (configuration not stated), for which the Potency result in [1] and in assay [5] was “inactive” throughout. The compound was called inactive in assay [2], in [3], in [4] and in assay [8]. For the same compound, the activity change, positive = activation in assay [9] was -6.15%.

Take `O=C(OCC1(COC(=O)c2cccnc2)CCCC(COC(=O)c2cccnc2)(COC(=O)c2cccnc2)C1O)c1cccnc1`: the Potency result in assay [1], in [5] and in assay [7] was “inactive” each time. Further, the result in assay [2], in assay [3], in assay [4], in assay [6] and in assay [8] was inactive.

With `N[C@@H](CCC(=O)Nc1ccc([N+](=O)[O-])cc1)C(=O)O`, the Potency entry in assay [1] and in assay [5] was “inactive” in each case. The outcome in assay [2], in assay [3], in assay [4], in assay [6] and in assay [8] was inactive. Also, the activity change, positive = activation in [9] is -15.8%.

For the compound `CC(C)=CCOC(=O)c1ccccc1`, the Potency result in assay [1] and in assay [5] was “inactive” in each case. For the same compound, the outcome in assay [2], in assay [3], in assay [4], in assay [6] and in assay [8] was inactive. Moreover, in [9], the activity change, positive = activation was 2.82%.
